KCNQ2 inh – inhibitors of rat KCNQ2 potassium channel. AID 2156. O88943. CHO-K1 KCNQ2, FluxOR thallium flux, 20 min; stronger effect = lower value. 310,000 tested, 1.1% active. B-score at 10 µM;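 active = fluorescence ratio B-score at most minus 3 library SDs, with starting brightness B-score within 2 library SDs, cut at about -5.5 in these data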
KCNQ2 pot – potentiators of rat KCNQ2 potassium channel; CHO-K1 KCNQ2, FluxOR thallium flux fluorescence; stronger effect = higher value; B-score at 10 µM; O88943; 310,000 tested, 0.54% active;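 active = fluorescence ratio B-score at least 3 SD of library B-scores, with initial fluorescence B-score within 3 of them, cut at about 5.3 in these data; same plate scores as AID 2156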;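 note: B-score of peak minus minimum over baseline fluorescence ratio after K+ and Tl+ stimulus; positive B-score means potentiation of KCNQ2 with more thallium influx and brighter signal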
Kir21 confirm – confirmation of mouse Kir2.1 potassium channel inhibitors | shares compounds with KCNQ2 pot | 2,300 tested, 41% active | Tl flux remaining, % of negative control (stronger effect = lower value), % at 10 µM | Kir2.1-expressing cells, FluxOR thallium flux fluorescence; stronger effect = lower value | AID 2032;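 active = Primary-screen hit whose thallium flux fell at least 3 control SD below untreated wells in both duplicates, with normal baseline fluorescence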
HEK293 Tl flux – alters thallium flux in parental HEK293 cells, Kir2.1 counter-screen | shares compounds with KCNQ2 pot | FluxOR thallium flux fluorescence; 0% = unstimulated blank wells | FluxOR signal as % of negative control (100 = no effect), % at 10 µM | 2,300 tested, 19% active;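 active = dye signal at least 3 control SD above or below untreated wells in both duplicates, raw fluorescence within 3, either direction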;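 note: percent is based on the flux ratio of peak minus minimum fluorescence over baseline F0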
CHO-K1 Tl ctr – alters thallium flux in parental CHO-K1 cells, KCNQ2 counter-screen; shares compounds with KCNQ2 pot; FluxOR thallium flux fluorescence; zero = vehicle mean+3SD, 100% = vehicle-minus-blank window; activity increase over 3SD of controls, % at 10 µM; 1,200 tested, 43% active; AID 2282;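 active = signal rise of at least 3 SD above the untreated control mean, in both duplicate wells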;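 note: counter screen of KCNQ2 potentiator hits so any rise reflects channel-independent effects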
KCNQ1 sel pot – selectivity of KCNQ2 potentiators: effect on human KCNQ1. 1,200 tested, 28% active. activation over 3SD threshold, % at 10 µM. shares compounds with KCNQ2 pot. CHO KCNQ1 stable, FluxOR thallium flux fluorescence; beyond 3SD, as % of vehicle-control signal;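 active = fluorescence ratio rise of at least 3 SD of vehicle wells above their mean, in both replicate wells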
KCNQ2 pot conf – rat KCNQ2 channel potentiator confirmation; potentiation, less the hit threshold, % at 10 µM; 1,200 tested, 68% active; CHO-KCNQ2 cells, FluxOR thallium flux fluorescence; shares compounds with KCNQ2 pot;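 active = fluorescence ratio rising 3 SD or more over the vehicle control mean in both replicates, plus primary screen hit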;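 note: peak minus minimum thallium fluorescence divided by baseline after K/Tl stimulus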
Kir21 spec – tests whether KCNQ2 potentiators also affect mouse Kir2.1 | HEK293 Kir2.1, FluxOR thallium flux fluorescence | shares compounds with KCNQ2 pot | activity over 3SD threshold, % at 10 µM | 1,200 tested, 2% active;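 active = fluorescence ratio rise of at least 3 SD above the vehicle-control mean, seen in both replicates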
KCNQ2 W236L pot – KCNQ2 potentiators acting on retigabine-insensitive rat KCNQ2 W236L mutant | CHO KCNQ2-W236L, automated patch clamp current | 940 tested, 10% active | shares compounds with KCNQ2 pot | current increase over 3SD of negative controls (%), stronger effect = higher value, % at 25 µM | AID 2558;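 active = current increase at least 3 SD of the untreated controls above them in both duplicate recordings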
Target sequence (O88943 whole entry W236L, looked up): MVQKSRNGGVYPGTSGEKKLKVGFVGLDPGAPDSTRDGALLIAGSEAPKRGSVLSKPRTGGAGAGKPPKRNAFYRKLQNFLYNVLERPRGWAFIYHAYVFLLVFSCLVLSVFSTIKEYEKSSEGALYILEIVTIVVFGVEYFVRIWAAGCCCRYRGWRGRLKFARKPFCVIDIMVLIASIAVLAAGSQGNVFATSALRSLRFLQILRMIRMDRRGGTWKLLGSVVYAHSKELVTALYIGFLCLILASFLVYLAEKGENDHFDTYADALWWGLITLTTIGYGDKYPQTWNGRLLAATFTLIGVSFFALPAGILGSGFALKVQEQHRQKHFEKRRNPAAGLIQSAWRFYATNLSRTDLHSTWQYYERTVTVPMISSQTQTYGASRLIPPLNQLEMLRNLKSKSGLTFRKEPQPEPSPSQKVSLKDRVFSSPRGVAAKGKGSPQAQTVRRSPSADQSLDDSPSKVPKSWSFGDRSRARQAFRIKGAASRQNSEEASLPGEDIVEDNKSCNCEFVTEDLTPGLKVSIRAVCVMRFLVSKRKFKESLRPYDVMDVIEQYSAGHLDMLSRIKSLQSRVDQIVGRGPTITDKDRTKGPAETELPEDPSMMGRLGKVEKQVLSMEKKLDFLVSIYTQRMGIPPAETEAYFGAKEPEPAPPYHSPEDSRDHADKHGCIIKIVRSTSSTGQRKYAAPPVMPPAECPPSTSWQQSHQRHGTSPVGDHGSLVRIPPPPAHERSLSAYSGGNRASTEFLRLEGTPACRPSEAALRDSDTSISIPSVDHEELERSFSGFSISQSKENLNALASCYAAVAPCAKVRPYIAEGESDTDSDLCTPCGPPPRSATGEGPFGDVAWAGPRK
Of the large screens only hits and unclear results are named; the others gave an inactive call (follow-up assays come after a bar, where shown). Rows were chosen to be rich in hits. Some 1.6% of all compounds tested hit in one or more screens of this group.

Cc1ccc(C2CC(=O)NC(SCc3ccccc3)=C2C#N)o1 (configuration not stated)	none (no result: KCNQ2 pot) | Kir21 confirm 44% | HEK293 Tl flux inactive
COc1ccc(CN2CCCN(S(=O)(=O)c3ccc(Br)cc3)CC2)cc1	none (no result: KCNQ2 pot) | Kir21 confirm 55.5% | HEK293 Tl flux inactive
CC(/C=C1\SC(=S)N(NS(=O)(=O)c2ccccc2)C1=O)=C\c1ccccc1	KCNQ2 pot 12 | Kir21 confirm inactive | HEK293 Tl flux 260% | CHO-K1 Tl ctr 0.8 | KCNQ1 sel pot 63 | KCNQ2 pot conf 56 | Kir21 spec inactive | KCNQ2 W236L pot inactive
S=C(NCc1ccccc1)N1CCN(Cc2ccc3c(c2)OCO3)CC1	none (no result: KCNQ2 pot)
O=[N+]([O-])c1nn(-c2ccc3c(c2)OCCO3)n(O)c1=NC1CCCCC1	none
Cc1cccc(C(=O)N(c2ccccn2)C(C)c2ccco2)c1 (configuration not stated)	none (no result: KCNQ2 pot)
CC(=O)N1CC=CC1(CC(C)C)C(=O)NCCc1c[nH]c2ccccc12 (configuration not stated)	none
COC(=O)/C=C1\OC(c2ccccc2)=CC1=O	KCNQ2 inh -12.7 | Kir21 confirm 53.5% | HEK293 Tl flux 66.0%
CCOC(=O)CCN(Cc1ccccc1)S(=O)(=O)c1csc(C(N)=O)c1	none (no result: KCNQ2 pot)
Cc1ccccc1Cn1c(=N)n(CC(O)c2ccco2)c2ccccc21 (configuration not stated)	none (no result: KCNQ2 pot) | Kir21 confirm 64% | HEK293 Tl flux inactive
O=C(NC(=S)NCCC1=CCCCC1)c1ccco1	KCNQ2 pot 12 | Kir21 confirm inactive | HEK293 Tl flux 229% | CHO-K1 Tl ctr inactive | KCNQ1 sel pot inactive | KCNQ2 pot conf 34 | Kir21 spec inactive | KCNQ2 W236L pot inactive
O=C(CCC1CCCCC1)Nc1ccccc1-c1ccccc1	KCNQ2 pot 12 | Kir21 confirm inactive | HEK293 Tl flux inactive | CHO-K1 Tl ctr 38 | KCNQ1 sel pot inactive | KCNQ2 pot conf 74 | Kir21 spec inactive | KCNQ2 W236L pot inactive
CN(C)S(=O)(=O)NCc1ccc2c(c1)OCO2	none (no result: KCNQ2 pot)
CN(C(=O)c1ccccc1F)C(c1ccccc1)c1ccccc1	none (no result: KCNQ2 pot) | Kir21 confirm 66.0% | HEK293 Tl flux inactive
Cc1ccc(NC(=O)CCCNC(=O)c2ccc(Cl)cc2)c(O)c1	none
COc1ccc2c(c1)CCCN2C(N)=Nc1ccc(Cl)cc1	none | Kir21 confirm 37% | HEK293 Tl flux inactive
COc1ccc(N(C)S(=O)(=O)c2cccc(C(=O)NC3CCCCCC3)c2)cc1	none (no result: KCNQ2 pot)
C=C(C)c1cccc(C(C)(C)NC(=O)Nc2cc(C)ccc2OC)c1	none
CSCCC(NS(=O)(=O)c1ccc(Cl)cc1)C(=O)OCc1c(Cl)cccc1Cl (configuration not stated)	none (no result: KCNQ2 pot)
COc1cc(C(=O)OCC(=O)NC2CCS(=O)(=O)C2)ccc1OCc1c(C)noc1C (configuration not stated)	none (no result: KCNQ2 pot)
C=C(C)CSC1=C(C#N)C(c2ccccc2)CC(=O)N1 (configuration not stated)	none (no result: KCNQ2 pot)
CCC(C)NC(=O)C1(O)c2cc(Br)ccc2NC(=O)N1c1cccc(OC)c1 (configuration not stated)	none (no result: KCNQ2 pot)
COc1ccccc1C(=O)Nc1ccccc1C(=O)NC1CCCCC1	none
COC(=O)c1sc(NC(=O)c2ccco2)nc1C	none
COc1ccc(OC)c(NC(=O)NC2CCCc3ccccc32)c1 (configuration not stated)	none (no result: KCNQ2 pot)
CCC(=O)N(CCC(c1ccco1)c1ccccc1OC)Cc1cccs1 (configuration not stated)	none (no result: KCNQ2 pot)
COc1cccc(C(=O)Nc2ccc(NC(=O)C3CC=CCC3C(=O)O)cc2)c1 (configuration not stated)	none
Cc1cc(C)n(-c2nc3ccccc3nc2N2CCN(S(=O)(=O)c3ccc(F)c(C)c3)CC2)n1	none (no result: KCNQ2 pot)
CN(C)S(=O)(=O)Nc1cccc(NC(=O)CC23CC4CC(CC(C4)C2)C3)c1	KCNQ2 pot 7.85 | Kir21 confirm inactive | HEK293 Tl flux inactive | CHO-K1 Tl ctr 7.1 | KCNQ1 sel pot 6.3 | KCNQ2 pot conf inactive | Kir21 spec inactive | KCNQ2 W236L pot inactive
CCOC(=O)c1cc2c(=O)n3ccccc3nc2n(CCCOC)c1=NC(=O)c1ccncc1	KCNQ2 pot 8.61 | Kir21 confirm inactive | HEK293 Tl flux inactive | CHO-K1 Tl ctr inactive | KCNQ1 sel pot inactive | KCNQ2 pot conf inactive | Kir21 spec inactive
CC(C)(C)C1CCc2c(sc3ncn(N)c(=N)c23)C1 (configuration not stated)	none
CC(=O)SCC(=O)N=c1sc2cc(F)ccc2n1C	KCNQ2 pot 5.9 | Kir21 confirm inactive | HEK293 Tl flux inactive | CHO-K1 Tl ctr inactive | KCNQ1 sel pot inactive | KCNQ2 pot conf 5.6 | Kir21 spec inactive | KCNQ2 W236L pot inactive
COc1ccc(C)cc1NC(=O)CN1C(=O)COc2ccc(C)cc21	none (no result: KCNQ2 pot)
CCCCOC(=O)Cn1c(=N)n(CCN2CCOCC2)c2ccccc21	none (no result: KCNQ2 pot)
CCOC(=O)C(NC(=O)c1ccccc1Cl)(Nc1ccc(C)c(C)c1)C(F)(F)F (configuration not stated)	none (no result: KCNQ2 pot)
CCOC(=O)c1ccc2c(c1)n(CC)c(/C=C/N(C)c1ccccc1)[n+]2CC	none (no result: KCNQ2 pot)
COc1ccccc1/C=C(\NC(=O)c1ccccc1)C(=O)NCc1ccco1	none | Kir21 confirm inactive | HEK293 Tl flux inactive
COC(=O)c1cc(OC)c(OC)cc1NC(=S)N1CCN(c2ccccc2)CC1	none (no result: KCNQ2 pot)
c1ccc(CCN=C2CCCc3c2[nH]c2ccccc32)cc1	none (no result: KCNQ2 pot) | Kir21 confirm 20% | HEK293 Tl flux 70%
CCOc1ccccc1CNCc1ccc(C(=O)O)cc1	none (no result: KCNQ2 pot)
O=S(=O)(Nc1ccc(Cc2ccncc2)cc1)c1cccs1	none
Clc1ccc2nc(C3CCN(Cc4ccccc4)CC3)[nH]c2c1	none (no result: KCNQ2 pot) | Kir21 confirm 41% | HEK293 Tl flux inactive
COc1cccc(NC(=O)c2ccc(-n3cnnn3)cc2)c1	none (no result: KCNQ2 pot)

From PubChem
